# Source: the supplement of paper PMC8728848
# Only a selection was taken, and the strongest signals are over-represented in it overall.
# B1: CLECb-Precomplexed (Mus musculus), P43025 (protein)
# chain: MAKNGLVLCILVVSLLLDQTDGYPSRMKARKHSKRRVKAKDDDLKSQVEKLWREVNALKEMQALQTVCLRGTKVHKKCYLASEGLKHYHEANEDCISKGGTLVVPRNSDEINALRDYGKRSLPGVNDFWLGINDMVTEGKFLDVHGFAVSFLNWDRAQPSGGKRENCVLFSQSAQGKWSDEACRSSKRYICEFIIPTRTRPLEQKLISEEDLAANDILDYKDDDDKV
# Experiments:
# Experiment in all cases: glycan array binding signal (z-score within array); higher = stronger binding
# Conditions in all cases: glycan notation: IUPAC condensed, linker removed
# [1] = target: Fuc(a1-2)Gal(b1-3)GlcNAc6S
# Method in brief: (§1)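 Columns mapping to the same glycan were averaged after glycan names were converted to IUPAC-condensed notation. The data come from 3228 arrays in the Consortium for Functional Glycomics database, limited to those with an available protein sequence. Binding is reported as a within-array Z-score averaged across arrays of one protein sequence and across linkers.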
# [2] = target: Fuc(a1-2)Gal(b1-4)GlcNAc(b1-2)Man(a1-3)[Fuc(a1-2)Gal(b1-4)GlcNAc(b1-2)Man(a1-6)]Man(b1-4)GlcNAc(b1-4)GlcNAc
# Method in brief: as §1
# [3] = target: Fuc(a1-2)Gal6S(b1-3)GlcNAc
# Method in brief: as §1
# [4] = target: Fuc(a1-2)[GalNAc(a1-3)]Gal(b1-4)Glc
# Method in brief: as §1
# [5] = target: Fuc(a1-2)[GalNAc(a1-3)]Gal(b1-4)GlcNAc(b1-2)Man(a1-3)[Fuc(a1-2)[GalNAc(a1-3)]Gal(b1-4)GlcNAc(b1-2)Man(a1-6)]Man(b1-4)GlcNAc(b1-4)GlcNAc
# Method in brief: as §1
# [6] = target: Fuc(a1-2)[GalNAc(b1-3)]Gal
# Method in brief: as §1
# [7] = target: Fuc(a1-3)[Gal(b1-4)]GlcNAc
# Method in brief: as §1
# [8] = target: Fuc(a1-3)[Gal(b1-4)]GlcNAc(b1-6)[Gal(b1-3)GlcNAc(b1-3)]Gal(b1-4)Glc
# Method in brief: as §1
# [9] = target: Fuc(a1-3)[Gal3S(b1-4)]GlcNAc6S
# Method in brief: as §1
# [10] = target: Gal(a1-3)Gal(b1-3)GlcNAc(b1-3)GalNAc
# Method in brief: as §1
# [11] = target: Gal(a1-3)Gal(b1-3)[Fuc(a1-4)]GlcNAc(b1-2)Man(a1-3)[Gal(a1-3)Gal(b1-3)[Fuc(a1-4)]GlcNAc(b1-2)Man(a1-6)]Man(b1-4)GlcNAc(b1-4)GlcNAc
# Method in brief: as §1
# Gal(a1-3)GalNAc = target: Gal(a1-3)GalNAc
# Method in brief: as §1
# [12] = target: Gal(b1-3)GlcNAc(b1-3)Gal(b1-3)GlcNAc
# Method in brief: as §1
# [13] = target: Gal(b1-3)GlcNAc(b1-3)Gal(b1-4)GlcNAc(b1-2)Man(a1-3)[Gal(b1-3)GlcNAc(b1-3)Gal(b1-4)GlcNAc(b1-2)Man(a1-6)]Man(b1-4)GlcNAc(b1-4)GlcNAc
# Method in brief: as §1
# [14] = target: Gal(b1-3)GlcNAc(b1-6)[Gal(b1-3)]GalNAc
# Method in brief: as §1
# [15] = target: Gal(b1-3)[Fuc(a1-4)]GlcNAc(b1-2)Man
# Method in brief: as §1
# [16] = target: Gal(b1-3)[Fuc(a1-4)]GlcNAc(b1-2)Man(a1-3)[Gal(b1-3)[Fuc(a1-4)]GlcNAc(b1-2)Man(a1-6)]Man(b1-4)GlcNAc(b1-4)[Fuc(a1-6)]GlcNAc
# Method in brief: as §1
# [17] = target: Gal(b1-3)[Fuc(a1-4)]GlcNAc(b1-3)Gal(b1-3)[Fuc(a1-4)]GlcNAc
# Method in brief: as §1
# [18] = target: Gal(b1-4)GlcNAc(b1-2)Man(a1-3)[GlcNAc(b1-2)Man(a1-6)]Man(b1-4)GlcNAc(b1-4)GlcNAc
# Method in brief: as §1
# [19] = target: Gal(b1-4)GlcNAc(b1-2)[Gal(b1-4)GlcNAc(b1-6)]Man(a1-6)[Gal(b1-4)GlcNAc(b1-2)Man(a1-3)]Man(b1-4)GlcNAc(b1-4)GlcNAc
# Method in brief: as §1
# [20] = target: Gal(b1-4)GlcNAc(b1-3)Gal(b1-4)Glc
# Method in brief: as §1
# [21] = target: Gal(b1-4)GlcNAc(b1-3)Gal(b1-4)GlcNAc(b1-2)Man(a1-3)[Gal(b1-4)GlcNAc(b1-3)Gal(b1-4)GlcNAc(b1-2)Man(a1-6)]Man(b1-4)GlcNAc(b1-4)GlcNAc
# Method in brief: as §1
# [22] = target: Gal(b1-4)GlcNAc(b1-3)Gal(b1-4)GlcNAc(b1-3)Gal(b1-4)GlcNAc(b1-2)[Gal(b1-4)GlcNAc(b1-3)Gal(b1-4)GlcNAc(b1-3)Gal(b1-4)GlcNAc(b1-6)]Man(a1-6)[Gal(b1-4)GlcNAc(b1-3)Gal(b1-4)GlcNAc(b1-3)Gal(b1-4)GlcNAc(b1-2)Man(a1-3)]Man(b1-4)GlcNAc(b1-4)[Fuc(a1-6)]GlcNAc
# Method in brief: as §1
# [23] = target: Gal(b1-4)GlcNAc(b1-3)Gal(b1-4)GlcNAc(b1-3)Gal(b1-4)GlcNAc(b1-3)Gal(b1-4)GlcNAc(b1-3)Gal(b1-4)GlcNAc(b1-2)Man(a1-3)[Gal(b1-4)GlcNAc(b1-3)Gal(b1-4)GlcNAc(b1-3)Gal(b1-4)GlcNAc(b1-3)Gal(b1-4)GlcNAc(b1-3)Gal(b1-4)GlcNAc(b1-2)Man(a1-6)]Man(b1-4)GlcNAc(b1-4)GlcNAc
# Method in brief: as §1
# [24] = target: Gal(b1-4)GlcNAc(b1-3)Gal(b1-4)GlcNAc(b1-3)Gal(b1-4)GlcNAc(b1-3)Gal(b1-4)GlcNAc(b1-3)Gal(b1-4)GlcNAc(b1-2)[Gal(b1-4)GlcNAc(b1-3)Gal(b1-4)GlcNAc(b1-3)Gal(b1-4)GlcNAc(b1-3)Gal(b1-4)GlcNAc(b1-3)Gal(b1-4)GlcNAc(b1-6)]Man(a1-6)[Gal(b1-4)GlcNAc(b1-3)Gal(b1-4)GlcNAc(b1-3)Gal(b1-4)GlcNAc(b1-3)Gal(b1-4)GlcNAc(b1-3)Gal(b1-4)GlcNAc(b1-2)Man(a1-3)]Man(b1-4)GlcNAc(b1-4)[Fuc(a1-6)]GlcNAc
# Method in brief: as §1
# [25] = target: Gal3S(b1-4)[Fuc(a1-3)]Glc6S
# Method in brief: as §1
# [26] = target: Gal3S(b1-4)[Fuc(a1-3)]GlcNAc6S
# Method in brief: as §1
# Gal3S6S(b1-4)GlcNAc = target: Gal3S6S(b1-4)GlcNAc
# Method in brief: as §1
# Gal6S(b1-4)Glc6S = target: Gal6S(b1-4)Glc6S
# Method in brief: as §1
# Gal6S(b1-4)GlcNAc6S = target: Gal6S(b1-4)GlcNAc6S
# Method in brief: as §1
# [27] = target: GalNAc(b1-4)GlcNAc(b1-2)Man(a1-3)[GalNAc(b1-4)GlcNAc(b1-2)Man(a1-6)]Man(b1-4)GlcNAc(b1-4)GlcNAc
# Method in brief: as §1
# [28] = target: GlcNAc(a1-4)Gal(b1-4)GlcNAc(b1-3)Gal(b1-4)GlcNAc
# Method in brief: as §1
# [29] = target: GlcNAc(b1-3)Gal(b1-4)GlcNAc(b1-2)Man(a1-3)[GlcNAc(b1-3)Gal(b1-4)GlcNAc(b1-2)Man(a1-6)]Man(b1-4)GlcNAc(b1-4)[Fuc(a1-6)]GlcNAc
# Method in brief: as §1
# [30] = target: GlcNAc(b1-3)Gal(b1-4)GlcNAc(b1-3)Gal(b1-4)GlcNAc(b1-3)Gal(b1-4)GlcNAc(b1-2)Man(a1-3)[GlcNAc(b1-3)Gal(b1-4)GlcNAc(b1-3)Gal(b1-4)GlcNAc(b1-3)Gal(b1-4)GlcNAc(b1-2)Man(a1-6)]Man(b1-4)GlcNAc(b1-4)[Fuc(a1-6)]GlcNAc
# Method in brief: as §1
# GlcNAc(b1-3)Man = target: GlcNAc(b1-3)Man
# Method in brief: as §1
# [31] = target: GlcNAc(b1-3)[GlcNAc(b1-4)][GlcNAc(b1-6)]GlcNAc
# Method in brief: as §1
# [32] = target: GlcNAc(b1-4)Gal(b1-4)GlcNAc
# Method in brief: as §1
# [33] = target: GlcNAc(b1-4)GlcNAc(b1-4)GlcNAc
# Method in brief: as §1
# [34] = target: GlcNAc(b1-4)GlcNAc(b1-4)GlcNAc(b1-4)GlcNAc(b1-4)GlcNAc(b1-4)GlcNAc
# Method in brief: as §1
# [35] = target: Neu5Ac(a2-3)Gal(b1-3)GlcNAc(b1-2)Man(a1-3)[GlcNAc(b1-4)][Neu5Ac(a2-3)Gal(b1-3)GlcNAc(b1-2)Man(a1-6)]Man(b1-4)GlcNAc(b1-4)GlcNAc
# Method in brief: as §1
# [36] = target: Neu5Ac(a2-3)Gal(b1-4)GlcNAc(b1-2)Man(a1-3)[Neu5Ac(a2-6)Gal(b1-4)GlcNAc(b1-2)Man(a1-6)]Man(b1-4)GlcNAc(b1-4)GlcNAc
# Method in brief: as §1
# [37] = target: Neu5Ac(a2-3)Gal6S(b1-4)GlcNAc
# Method in brief: as §1
# [38] = target: Neu5Ac(a2-3)[GalNAc(b1-4)]Gal(b1-4)GlcNAc
# Method in brief: as §1
# Neu5Ac(a2-6)Gal = target: Neu5Ac(a2-6)Gal
# Method in brief: as §1
# [39] = target: Neu5Ac(a2-6)Gal(b1-4)GlcNAc(b1-2)Man(a1-3)Man(b1-4)GlcNAc(b1-4)GlcNAc
# Method in brief: as §1
# [40] = target: Neu5Ac(a2-6)Gal(b1-4)GlcNAc(b1-2)Man(a1-3)[Neu5Ac(a2-3)Gal(b1-4)GlcNAc(b1-2)Man(a1-6)]Man(b1-4)GlcNAc(b1-4)GlcNAc
# Method in brief: as §1
# [41] = target: Neu5Ac(a2-6)Gal(b1-4)GlcNAc(b1-2)Man(a1-3)[Neu5Ac(a2-6)Gal(b1-4)GlcNAc(b1-2)Man(a1-6)]Man(b1-4)GlcNAc(b1-4)[Fuc(a1-6)]GlcNAc
# Method in brief: as §1
# [42] = target: Neu5Ac(a2-6)Gal(b1-4)GlcNAc(b1-3)Gal(b1-4)GlcNAc(b1-3)Gal(b1-4)GlcNAc(b1-2)Man(a1-3)[Neu5Ac(a2-6)Gal(b1-4)GlcNAc(b1-3)Gal(b1-4)GlcNAc(b1-3)Gal(b1-4)GlcNAc(b1-2)Man(a1-6)]GalNAc
# Method in brief: as §1
binder,measurement,setting,value
B1,glycan array binding signal (z-score),[1],-0.588
same,glycan array binding signal (z-score),[2],2.16
same,glycan array binding signal (z-score),[3],-0.377
same,glycan array binding signal (z-score),[4],-0.431
same,glycan array binding signal (z-score),[5],-0.336
same,glycan array binding signal (z-score),[6],-0.291
same,glycan array binding signal (z-score),[7],0.129
same,glycan array binding signal (z-score),[8],0.092
same,glycan array binding signal (z-score),[9],-0.231
same,glycan array binding signal (z-score),[10],0.142
same,glycan array binding signal (z-score),[11],9.55
same,glycan array binding signal (z-score),Gal(a1-3)GalNAc,-0.387
same,glycan array binding signal (z-score),[12],-0.229
same,glycan array binding signal (z-score),[13],0.774
same,glycan array binding signal (z-score),[14],-0.462
same,glycan array binding signal (z-score),[15],-0.166
same,glycan array binding signal (z-score),[16],2.08
same,glycan array binding signal (z-score),[17],0.004
same,glycan array binding signal (z-score),[18],-0.209
same,glycan array binding signal (z-score),[19],2.03
same,glycan array binding signal (z-score),[20],-0.229
same,glycan array binding signal (z-score),[21],2.63
same,glycan array binding signal (z-score),[22],3.07
same,glycan array binding signal (z-score),[23],2.1
same,glycan array binding signal (z-score),[24],11.2
same,glycan array binding signal (z-score),[25],3.47
same,glycan array binding signal (z-score),[26],0.004
same,glycan array binding signal (z-score),Gal3S6S(b1-4)GlcNAc,-0.251
same,glycan array binding signal (z-score),Gal6S(b1-4)Glc6S,0.254
same,glycan array binding signal (z-score),Gal6S(b1-4)GlcNAc6S,0.049
same,glycan array binding signal (z-score),[27],0.242
same,glycan array binding signal (z-score),[28],-0.295
same,glycan array binding signal (z-score),[29],-0.522
same,glycan array binding signal (z-score),[30],-0.255
same,glycan array binding signal (z-score),GlcNAc(b1-3)Man,-0.185
same,glycan array binding signal (z-score),[31],-0.456
same,glycan array binding signal (z-score),[32],-0.159
same,glycan array binding signal (z-score),[33],-0.15
same,glycan array binding signal (z-score),[34],-0.322
same,glycan array binding signal (z-score),[35],-0.444
same,glycan array binding signal (z-score),[36],-0.245
same,glycan array binding signal (z-score),[37],-0.618
same,glycan array binding signal (z-score),[38],-0.321
same,glycan array binding signal (z-score),Neu5Ac(a2-6)Gal,-0.301
same,glycan array binding signal (z-score),[39],0.007
same,glycan array binding signal (z-score),[40],-0.03
same,glycan array binding signal (z-score),[41],2.94
same,glycan array binding signal (z-score),[42],3.49
